The results in this text go back to the supplement of paper PMC6522484.

Experiment [1] deals with DLD1. The experiment in a line: cell viability (CellTiter-Glo) relative to plate median (fraction of plate median); higher = more viable cells. To be noted: 5 µM; treatment time 24 h; reporter: 7TFP. In outline:
(§1)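 Library compounds were added at a final concentration of 5 µM for 24 h to colorectal cancer cells stably transduced with a lentiviral TCF/Wnt firefly luciferase reporter. Reported values are firefly luciferase or CellTiterGlo luminescence, normalised per well to the plate median. Each value averages two independent replicates.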

A further experiment deals with HCT116. The description is as above. To be noted: 5 µM; treatment time 24 h; reporter: TCF4/Wnt. In outline: as §1
The test system of experiment [2] is SW480. The experiment is described as above. The note with it: 5 µM; treatment time 24 h; reporter: 7TFP. An outline of the steps:
as §1

The subject of experiment [3] is DLD1. The experiment in a line: TCF/Wnt firefly luciferase reporter signal relative to plate median (fraction of plate median); higher = higher Wnt reporter signal. To be noted: 5 µM; treatment time 24 h; reporter: 7TFP. In outline: as §1
(In general: In a reporter assay the amount or activity of a reporter protein is the signal.)

The subject of experiment [4] is SW480. Described as above. The note with it: 5 µM; treatment time 24 h; reporter: 7TFP. In outline:
as §1

± gives the standard deviation of the averaged measurements.

Consider `CC(C)(C)NCC(O)COc1cccc2c1CC(O)C(O)C2` (stereo not given), for which the values for the cell viability in the experiment with DLD1 [1], in the experiment on HCT116 and in the experiment on SW480 [2] were 1.05 ± 0.11, 0.929 ± 0.015 and 1.04 ± 0.028, respectively. Further, the “TCF/Wnt firefly luciferase reporter signal” value in the experiment on DLD1 [3] came out at 1.02 ± 0.15; with SW480 [4] it was 0.996 ± 0.063.

As to `Cc1cc(C(C)(C)C)c(O)c(C)c1CC1=NCCN1`, the cell viability in the experiment with DLD1 [1] is 0.977 ± 0.047; in the experiment on HCT116, 0.895 ± 0.016; with SW480 [2], 0.972 ± 0.035. In addition, the “TCF/Wnt firefly luciferase reporter signal” value in the experiment with DLD1 [3] stood at 1.15 ± 0.13; in the experiment on SW480 [4] it was 1.065 ± 0.0071.

Take `COC(=O)[C@@H]1OC(=O)C2OC23[C@@]1(C)CCC1[C@@]2(C)CCC(=O)C(C)(C)C2C[C@@H](OC(C)=O)[C@]13C` (stereo not given in full): the results for the cell viability in the experiment on DLD1 [1], with HCT116 and in the experiment on SW480 [2] were 0.993 ± 0.011, 1.07 ± 0.078 and 1.01 ± 0.017, respectively. In addition, the “TCF/Wnt firefly luciferase reporter signal” value in the experiment on DLD1 [3] came to 0.86 ± 0.037; with SW480 [4], 1.03 ± 0.046.

For the molecule `CCC(=O)OCC(=O)[C@@]1(OC(=O)CC)[C@@H](C)C[C@H]2[C@@H]3CCC4=CC(=O)C=C[C@]4(C)[C@@]3(Cl)[C@@H](O)C[C@@]21C`, the cell viability in the experiment with DLD1 [1] is 0.958 ± 0.0057; in the experiment on HCT116, 0.982 ± 0.11; in the experiment with SW480 [2], 1.01. The “TCF/Wnt firefly luciferase reporter signal” value in the experiment on DLD1 [3] stood at 0.94 ± 0.044; in the experiment on SW480 [4] it was 0.941 ± 0.018.

As for `C#CC1(O)CC[C@H]2[C@@H]3CCC4=CC(=O)CC[C@@H]4[C@H]3CC[C@@]21CC` (mixture of isomers), the cell viability stood at 0.925 ± 0.0014 with DLD1 [1], 0.875 ± 0.018 in the experiment with HCT116 and 0.957 ± 0.026 in the experiment with SW480 [2]. Moreover, the “TCF/Wnt firefly luciferase reporter signal” value was determined as 1.14 ± 0.028 with DLD1 [3] and 1.14 ± 0.035 in the experiment with SW480 [4].

For `CC1(C)CC2C1CC[C@]1(CBr)CCC3C(CC(=O)O)C(=O)O[C@@]32C1` (stereo not given in full) [BROMO-3-HYDROXY-4-(SUCCIN-2-YL)-CARYOLANE gamma-LACTONE], the cell viability in the experiment with DLD1 [1] was 0.95 ± 0.085; with HCT116 it was 1.03 ± 0.079; in the experiment with SW480 [2], 0.987 ± 0.033. The figures for the “TCF/Wnt firefly luciferase reporter signal” value with DLD1 [3] and in the experiment with SW480 [4] were 1.08 ± 0.035 and 1.095 ± 0.0071, respectively.

On to `O=C(O)c1cn(C2CC2)c2cc(N3CCNCC3)c(F)cc2c1=O`, for which the results for the cell viability in the experiment with DLD1 [1], in the experiment with HCT116 and with SW480 [2] were 0.964 ± 0.037, 0.988 ± 0.015 and 1.03 ± 0.021, respectively. The results for the “TCF/Wnt firefly luciferase reporter signal” value in the experiment with DLD1 [3] and with SW480 [4] were 1.05 ± 0.078 and 1.07 ± 0.014, respectively.

Regarding `C[C@@H]1C[C@H]2[C@@H]3C[C@H](F)C4=CC(=O)C=C[C@]4(C)[C@@]3(F)[C@@H](O)C[C@]2(C)[C@@]1(O)C(=O)CO`, the figures for the cell viability in the experiment with DLD1 [1], with HCT116 and with SW480 [2] were 1.05 ± 0.057, 0.889 ± 0.02 and 1.03 ± 0.028, respectively. Also, the figures for the “TCF/Wnt firefly luciferase reporter signal” value with DLD1 [3] and in the experiment with SW480 [4] were 1.02 ± 0.14 and 0.986 ± 0.076, respectively.

`Nc1c(Br)cc(Br)cc1CN[C@H]1CC[C@H](O)CC1`: the cell viability with DLD1 [1] stood at 0.914 ± 0.066; in the experiment on HCT116, 1.09 ± 0.11; in the experiment on SW480 [2], 0.946 ± 0.029. The “TCF/Wnt firefly luciferase reporter signal” value in the experiment with DLD1 [3] is 0.944 ± 0.19; in the experiment with SW480 [4], 0.887 ± 0.016.

For the molecule `CCCCS(=N)(=O)CCC(N)C(=O)O` (stereo not given), the cell viability stood at 1.04 ± 0.021 in the experiment with DLD1 [1], 0.948 ± 0.22 in the experiment on HCT116 and 1.08 ± 0.014 in the experiment with SW480 [2]. In addition, the “TCF/Wnt firefly luciferase reporter signal” value worked out at 1.05 ± 0.028 with DLD1 [3] and 1.03 ± 0.11 in the experiment with SW480 [4].

For `CCN(CC)CCOCCOC(=O)C1(c2ccccc2)CCCC1`, the cell viability came out at 1.03 ± 0.13 with DLD1 [1], 0.887 ± 0.1 in the experiment with HCT116 and 0.916 ± 0.013 in the experiment with SW480 [2]. Moreover, the “TCF/Wnt firefly luciferase reporter signal” value in the experiment with DLD1 [3] is 1.12 ± 0.16; in the experiment with SW480 [4] it was 1.04 ± 0.028.

Turning to `NC(=O)c1ncn([C@@H]2O[C@H](CO)[C@@H](O)[C@H]2O)c1N`, the cell viability was determined as 0.989 ± 0.03 in the experiment with DLD1 [1], 0.947 ± 0.055 in the experiment with HCT116 and 0.949 ± 0.04 in the experiment on SW480 [2]. Besides, the “TCF/Wnt firefly luciferase reporter signal” value with DLD1 [3] came out at 1 ± 0.012; in the experiment with SW480 [4] it was 0.927 ± 0.044.

Take `CCCCCCCCCCCCCCCC(=O)OC[C@@H](NC(=O)C(Cl)Cl)[C@H](O)c1ccc([N+](=O)[O-])cc1`: the results for the cell viability in the experiment on DLD1 [1], with HCT116 and in the experiment with SW480 [2] were 0.96 ± 0.0042, 0.996 ± 0.02 and 1.01, respectively. Besides, the results for the “TCF/Wnt firefly luciferase reporter signal” value in the experiment on DLD1 [3] and in the experiment on SW480 [4] were 0.971 ± 0.028 and 1.02 ± 0.052, respectively.

On to `O=C(Nc1ccccc1)Nc1ccccc1`, for which the cell viability in the experiment on DLD1 [1] amounted to 1.02 ± 0.13; in the experiment on HCT116 it was 0.996 ± 0.048; with SW480 [2], 1.05 ± 0.092. Further, the “TCF/Wnt firefly luciferase reporter signal” value came to 1.2 ± 0.11 in the experiment on DLD1 [3] and 1.01 ± 0.04 in the experiment on SW480 [4].

`CCC(C)C(N)=O` (stereo not given) [2-Methylbutyramide]: the figures for the cell viability in the experiment on DLD1 [1], in the experiment on HCT116 and in the experiment on SW480 [2] were 1.06 ± 0.028, 1.05 ± 0.021 and 1.01 ± 0.018, respectively. The “TCF/Wnt firefly luciferase reporter signal” value in the experiment with DLD1 [3] was 1.16 ± 0.071; in the experiment with SW480 [4], 1.045 ± 0.0071.

For the molecule `CCN1CCCC(OC(=O)C(c2ccccc2)c2ccccc2)C1` (stereo not given), the cell viability was determined as 0.981 with DLD1 [1], 1.01 in the experiment on HCT116 and 0.953 ± 0.025 with SW480 [2]. Also, the “TCF/Wnt firefly luciferase reporter signal” value with DLD1 [3] was 0.941 ± 0.076; in the experiment on SW480 [4], 1.01 ± 0.07.

Turning to `CC(C)(Sc1cc(C(C)(C)C)c(O)c(C(C)(C)C)c1)Sc1cc(C(C)(C)C)c(O)c(C(C)(C)C)c1`, the cell viability in the experiment on DLD1 [1] turned out to be 0.947 ± 0.034; with HCT116 it was 0.987 ± 0.061; in the experiment with SW480 [2] it was 0.955 ± 0.028. Besides, the figures for the “TCF/Wnt firefly luciferase reporter signal” value in the experiment on DLD1 [3] and in the experiment with SW480 [4] were 1.01 ± 0.035 and 1.035 ± 0.0071, respectively.
